Only some compounds are listed: those with a hit (about 6% of all), similar ones and a draw of the others.
PLK1 PBD block: inhibitors of human PLK1 polo-box domain binding. P53350. Plk1 PBD binding of FITC phosphopeptide, fluorescence polarization. Potency, µM, inactives show max response, negative = inhibition, most hits filed as inhibitors. 360,000 tested, 2.8% active; further: series mostly up to about 57 µM; nearly all actives have a fitted effect of over 65% in size
Target sequence (P53350 whole entry, looked up, the tested form may be a part): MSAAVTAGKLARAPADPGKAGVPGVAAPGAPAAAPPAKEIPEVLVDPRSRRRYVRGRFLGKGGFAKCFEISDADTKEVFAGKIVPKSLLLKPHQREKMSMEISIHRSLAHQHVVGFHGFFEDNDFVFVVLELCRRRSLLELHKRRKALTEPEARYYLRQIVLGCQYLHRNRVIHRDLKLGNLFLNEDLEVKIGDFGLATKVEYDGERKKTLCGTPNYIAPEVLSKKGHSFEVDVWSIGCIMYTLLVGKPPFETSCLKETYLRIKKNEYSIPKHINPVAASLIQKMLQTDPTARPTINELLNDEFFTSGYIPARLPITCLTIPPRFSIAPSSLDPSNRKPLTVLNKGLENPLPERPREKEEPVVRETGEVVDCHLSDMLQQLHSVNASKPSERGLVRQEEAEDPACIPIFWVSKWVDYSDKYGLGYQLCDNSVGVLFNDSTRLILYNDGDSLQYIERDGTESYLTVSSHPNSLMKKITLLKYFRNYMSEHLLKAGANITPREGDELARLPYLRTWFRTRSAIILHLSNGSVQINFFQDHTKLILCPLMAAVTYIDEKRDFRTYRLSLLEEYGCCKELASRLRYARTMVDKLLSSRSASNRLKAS
VDR inhibitor: blocks the human vitamin D receptor; P11473; 400,000 tested, 0.93% active; VDR-SRC2-3 peptide fluorescence polarization, 2 h; Potency, µM, without a hit: max response, negative = inhibition, hits mostly inhibitors
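Inhibition of the VDR/SRC2-3 peptide interaction is quantified by fluorescence polarization. Compounds (23 nl, pintool) incubate with the reagents for 2 hours at ambient room temperature.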
Sfp PPTase inh: inhibitors of Bacillus subtilis Sfp phosphopantetheinyl transferase. Q9F4F7. Biochemical Sfp PPTase activity, qHTS. Potency, µM, for inactives: largest response in the series, negative = inhibition, most hits filed as inhibitors. 310,000 tested, 3.5% active;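 further: the enzyme is Sfp with the accession as filed and its product quenches rhodamine fluorescence; 0% = enzyme reaction without inhibitor and -100% = no enzyme wells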
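After 15 min at room temperature with compound, 15 nM Sfp received 5 uM rhodamine-CoA plus 12.5 uM BHQ-2-ybbR (50 mM Hepes pH 7.6, 10 mM MgCl2). Rate came from the fluorescence difference over 30 min, ex 525/em 598 nm.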
Tau fibril ThT: tau fibrillization inhibition (ThT binding) | P10636 | recombinant tau K18 P301L, heparin-induced fibrillization, ThT fluorescence | Potency, µM (titrated, usually from 57.4 µM), inactives show at the top dose activity, negative = inhibition, hits mostly inhibitors | 270,000 tested, 2.1% active | AID 1460; further: nearly all actives have a fitted effect of over 55% in size
Target sequence (P10636 561-689 P618L limits assumed): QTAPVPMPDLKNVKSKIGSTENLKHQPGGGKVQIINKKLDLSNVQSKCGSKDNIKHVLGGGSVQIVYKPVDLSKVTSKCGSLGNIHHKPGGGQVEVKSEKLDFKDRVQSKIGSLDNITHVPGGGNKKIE
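In this qHTS, human K18 P301L tau is incubated with compound and heparin for 6 hr at 37 C, and Thioflavin T fluorescence then reports fibril load.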
Tau fibril FP: blocks human tau fibril formation measured by polarization; P10636; K18 P301L tau heparin fibrillization, Alexa594 FP, 6 h; Potency, µM (series often up to 57.7 µM), inactives show at the highest dose activity, negative = inhibition, usual class: inhibitors; 280,000 tested, 0.39% active; further: nearly all actives have a fitted effect of over 55% in size
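Human tau K18 […] P301L fragment, 15 uM unlabeled plus 0.24 uM Alexa 594-labeled tau (final), with compound and 20 uM heparin in 100 mM sodium acetate pH 7; 6 hr at 37 C, then Alexa 594 FP read.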
Tau fluor counter: counter-screen for tau fibril formation inhibitors | tau K18 P301L (four-repeat tau fragment) Alexa594 fluorescence, heparin fibrillization | Potency, µM (top dose mostly 57.7 µM), without a hit: at the highest dose activity change, negative = decrease | 280,000 tested, 0.93% active; further: nearly all actives have a fitted effect of over 55% in size
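Human K18 P301L tau (15 uM unlabeled plus 0.24 uM Alexa 594-labeled, final) in 100 mM sodium acetate pH 7 was mixed with compound and 20 uM heparin and incubated 6 hr at 37 C.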
* marks the source's active call; other numbers are inactive results; ? = inconclusive; . = no result given; [ ] = dose if it differs, or a comment. The call rests on the fitted dose curve; in most records, active means well fitted curve in the direction sought with a large enough effect; inconclusive means small, poorly fitted or top-dose-only effect, or another doubt; inactive means no such curve, though single readings can be large; an effect the other way counts as inactive or inconclusive. Unless noted, on the % scale 0 is the no-effect control and ±100 the full control effect; potency means the concentration at half of the fitted maximal effect.

SMILES	PLK1 PBD block	VDR inhibitor	Sfp PPTase inh	Tau fibril ThT	Tau fibril FP	Tau fluor counter
O=C(NCCCN1CCOCC1)c1ccc2c(c1)N(Cc1ccccc1F)C(=O)c1ccccc1S2=O (centres undefined)	-5.1%	11.0%	8.8%	.	.	.
CCCCc1ccc(CC(=O)Nc2cc(S(=O)(=O)N3CCOCC3)ccc2O)cc1	15µM*	?	.	.	.	.
CCOC(=O)C1CCC(CN(Cc2ccc(OC)cc2)S(=O)(=O)c2ccc(F)c(C(=O)Nc3c(C)cccc3C)c2)CC1 (centres undefined)	.	14.6%	.	-3.6%	2.7%	-10.9%
C=CCNc1nc(-c2ccccc2)c(C(=O)OCC)cc1C#N	23.8µM*	-11.8%	7.8%	-9.4%	3.0%	-18.2%
CCOP(=O)(OCC)C(O)c1cc(OC)c(OC)c(OC)c1 (centres undefined)	-16.5%	-12.1%	9.5%	8.4%	4.7%	3.9%
COc1ccc2c(c1)OC1(O)COc3cc(OC)c(OC)cc3C1=C2 (centres undefined)	.	5.8%	-3.6%	5.62µM*	?	?
Cc1ccc(NC(=O)C2CCCN2S(=O)(=O)c2ccc3nc(-c4ccccc4)[nH]c3c2)cc1F (centres undefined)	.	9.8%	.	-10.6%	?	28.2µM*[quencher]
O=C(Nc1ccccc1C(F)(F)F)c1cc2nc(-c3ccccc3)cc(-c3ccccc3)n2n1	.	-11.3%	.	-4.0%	-2.2%	-16.6%
CCCCCOc1ccc(/C=c2\sc3nc(=O)c(-c4ccccc4)nn3c2=O)cc1OC	0.0%	-13.4%	-6.7%	?	4.0%	-10.1%
CCCCNC(=O)c1ccc2c(c1)NC(=O)C(CS(=O)(=O)Cc1cccc(C)c1)N2 (centres undefined)	.	11.1%	.	17.8µM*	?	?
Cc1cc(O)c(C=O)c(O)c1C(=O)O	.	8.5%	-6.5%	?	-11.7%	-17.4%
C=CCn1c(C)cc(-c2csc(NCC)n2)c1C	?	107.6%	?	?	-14.5%	?
COc1cccc(-c2ccc3ncnc(N4CCNCC4)c3c2)c1	.	?	-0.6%	.	.	.
CCN(CC)c1ccc(S(=O)(=O)N2CCCCC2)cc1NC(=O)CSCc1c(C)noc1C	-4.6%	4.2%	.	.	.	.
C=CCNC1=C(Cl)C(=O)c2ccccc2C1=O	-6.8%	-6.6%	-9.9%	0.9%	2.0%	6.7%
COc1ccc(OC)c(NC(=O)N2CCC3(CC2)Oc2ccccc2C(=O)N3Cc2ccccc2F)c1	.	-15.6%	.	-1.4%	?	-14.3%
Cc1c(N/C=C(\Cl)C(=O)C(F)(F)F)c(=O)n(-c2ccccc2)n1C	-2.8%	-12.3%	22.4µM*	?	?	-16.7%
O=C(Cc1ccccc1)NC1(O)C(=O)c2ccccc2C1=O	-15.2%	35.5µM*	6.1%	.	?	-13.4%
Cc1noc(C)c1C(=O)N1CCC2(CCCN(c3ccncc3)C2)CC1	.	-1.8%	7.0%	.	.	.
Cc1ccn2c(Nc3ccc4c(c3)OCCO4)c(-c3ccc(C)o3)nc2c1	.	-8.7%	.	?	10.5%	?
COc1cc2cc(C(c3nnnn3Cc3ccc(F)cc3)N3CCCCCC3)c(=O)[nH]c2cc1OC (centres undefined)	-14.3%	-8.6%	-10.4%	?	-3.4%	-7.2%
Cc1ccc(OC(=O)c2cccc(C(=O)Oc3ccc(C)cn3)n2)nc1	.	.	50.1µM*	-13.3%	3.9%	-0.5%
Cc1ccc(-c2nc(Nc3ccc(N4CCOCC4)cc3)c3ccccc3n2)cc1	2.5%	10.9%	-1.0%	15.8µM*	?	3.98µM*[quencher]
Cc1nc2c(OCc3ccc(C(F)(F)F)cc3)cccn2c1N(C)Cc1cccs1	-14.6%	.	.	.	.	.
CCOC(=O)c1cc(-c2ccc(OC)cc2)n(CCC(=O)Nc2nc3ccc(OCC)cc3s2)c1C	.	11.7%	.	-16.9%	0.1%	?
SMILES	PLK1 PBD block	VDR inhibitor	Sfp PPTase inh	Tau fibril ThT	Tau fibril FP	Tau fluor counter
O=C(Cn1c(/C=C/c2ccccc2)nc2ccccc21)Nc1ccc(F)cc1	18.9µM*	?	-2.1%	-6.8%	?	?
COC(=O)/C(C#N)=C/c1ccc(OC(=O)c2ccccn2)cc1	-12.3%	-18.9%	14.1µM*	?	6.6%	6.6%
CCCCCCN(C(=O)CCCCCN1C(=O)NC(c2ccccc2)C(C(=O)OCc2ccccc2)=C1C)C(C(=O)NCCCC)c1ccc(OCC(=O)OC)c(C(=O)OC)c1 (centres undefined)	.	.	2.6%	?	8.4%	6.0%
O=C1C2C3C=CC(CC3)C2C(=O)N1c1ccccc1[N+](=O)[O-] (centres undefined)	-8.3%	8.3%	56.2µM*	-6.6%	-4.1%	-10.7%
COc1ccc(C2/C=C\CN(C(=O)c3ccccc3)C(C)C(=O)N2Cc2ccc(F)cc2)cc1 (centres undefined)	.	-27.3%	-5.8%	.	.	.
Cc1nc2c(nnn2Cc2ccccc2)c(=O)[nH]1	4.74µM*	?	2.7%	-11.0%	-0.5%	-4.8%
Cc1ccc2cc(C(c3nnnn3Cc3ccccc3)N3CCc4ccccc43)c(=O)[nH]c2c1C (centres undefined)	-13.9%	52.7%	50.1µM*	-14.7%	7.0%	-19.7%
COc1ccc(S(=O)(=O)NCCSCc2ccco2)cc1OC	-4.2%	10.3%	28.2µM*	?	-1.5%	-12.4%
C[C@H]1C(c2ccc(F)cc2)=NN(c2ccccc2)[C@@H]1CO	-7.0%	10.3%	-8.0%	?	?	25.1µM*[quencher]
CN(C)c1ccc(C(=S)NC2CCCCC2)cc1	13.4µM*	?	20µM*	?	-0.9%	-16.2%
COc1ccc(S(=O)(=O)Nc2ccc(O)c3ccccc23)cc1	26.7µM*	?	-3.8%	?	?	?
CCN(c1ccccc1)c1nc(C#N)nc(N(CC)c2ccccc2)n1	21.2µM*	?	-6.2%	?	-3.9%	-13.4%
N#CC1=C(N)NC(SCc2ccc(Br)cc2)=C(C#N)C12CCCCC2	-27.2%	-17.9%	10.2%	-18.6%	-12.1%	10µM*[quencher]
CCOC(=O)c1c(C)[nH]c(CCC(=O)Nc2cc(C)ccc2OC)c1C	.	12.3%	.	-15.7%	13.7%	-23.9%
COCOc1cc(OC)ccc1C(=O)/C=C\c1ccc2c(c1)OCO2	.	.	2.2%	-15.1%[11.5 µM]	3.7%[11.6 µM]	-7.3%[11.6 µM]
COCCCNC(=O)C(C)N1c2cccc3cccc(c23)S1(=O)=O (centres undefined)	10.6µM*	70.8µM*	9.3%	.	.	.
CCCC(=O)Nc1cc(S(=O)(=O)N2CCOCC2)ccc1N1CCCCC1	23.8µM*	89.1µM*	.	.	.	.
COc1cccc(C(=O)CSc2nnnn2C)c1	-3.2%	?	50.1µM*	-16.3%	-14.4%	-12.9%
CSc1nc2c(c(=O)[nH]1)C(c1cccc(F)c1F)CC(=O)N2 (centres undefined)	.	17.0%	.	3.1%	9.5%	3.3%
O=C(Nc1cc(S(=O)(=O)Nc2ccc(Cl)cc2)ccc1N1CCCCC1)c1ccc(F)cc1Cl	9.47µM*	-7.3%	?	-7.8%	-6.0%	?

High-throughput results as filed in PubChem BioAssay.
